# Compound: CN[C@@H]1C[C@H]2O[C@@](C)([C@@H]1OC)n1c3ccccc3c3c4c(c5c6ccccc6n2c5c31)C(=O)NC4 [staurosporine]
# Assay: log2 fold change of tryptic peptide abundance, ligand vs vehicle (limited proteolysis) (log2 ratio); higher = more trypsin-susceptible (destabilized)
# Conditions: ligand concentration: 20 uM; sample: mouse liver crude lysate; replicate design: treated separately
# Chain of UniProt Q8VCC2 (Q8VCC2 whole entry): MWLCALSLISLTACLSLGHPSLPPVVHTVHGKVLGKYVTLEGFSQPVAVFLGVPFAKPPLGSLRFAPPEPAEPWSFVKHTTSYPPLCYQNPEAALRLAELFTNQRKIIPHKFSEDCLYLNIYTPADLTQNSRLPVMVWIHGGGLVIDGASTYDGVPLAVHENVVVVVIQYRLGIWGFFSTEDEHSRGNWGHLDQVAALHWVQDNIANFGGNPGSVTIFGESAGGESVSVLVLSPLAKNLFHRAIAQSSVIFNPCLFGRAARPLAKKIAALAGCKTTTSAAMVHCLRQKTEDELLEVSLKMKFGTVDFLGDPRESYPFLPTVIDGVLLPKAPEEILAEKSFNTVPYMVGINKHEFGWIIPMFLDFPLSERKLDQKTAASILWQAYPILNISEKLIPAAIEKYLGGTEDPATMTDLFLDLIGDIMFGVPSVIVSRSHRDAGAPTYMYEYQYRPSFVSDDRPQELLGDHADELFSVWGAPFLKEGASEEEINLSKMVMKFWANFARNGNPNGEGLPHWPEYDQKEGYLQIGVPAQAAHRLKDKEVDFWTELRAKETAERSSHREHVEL
# Chain of UniProt Q8JZR0 (Q8JZR0 whole entry): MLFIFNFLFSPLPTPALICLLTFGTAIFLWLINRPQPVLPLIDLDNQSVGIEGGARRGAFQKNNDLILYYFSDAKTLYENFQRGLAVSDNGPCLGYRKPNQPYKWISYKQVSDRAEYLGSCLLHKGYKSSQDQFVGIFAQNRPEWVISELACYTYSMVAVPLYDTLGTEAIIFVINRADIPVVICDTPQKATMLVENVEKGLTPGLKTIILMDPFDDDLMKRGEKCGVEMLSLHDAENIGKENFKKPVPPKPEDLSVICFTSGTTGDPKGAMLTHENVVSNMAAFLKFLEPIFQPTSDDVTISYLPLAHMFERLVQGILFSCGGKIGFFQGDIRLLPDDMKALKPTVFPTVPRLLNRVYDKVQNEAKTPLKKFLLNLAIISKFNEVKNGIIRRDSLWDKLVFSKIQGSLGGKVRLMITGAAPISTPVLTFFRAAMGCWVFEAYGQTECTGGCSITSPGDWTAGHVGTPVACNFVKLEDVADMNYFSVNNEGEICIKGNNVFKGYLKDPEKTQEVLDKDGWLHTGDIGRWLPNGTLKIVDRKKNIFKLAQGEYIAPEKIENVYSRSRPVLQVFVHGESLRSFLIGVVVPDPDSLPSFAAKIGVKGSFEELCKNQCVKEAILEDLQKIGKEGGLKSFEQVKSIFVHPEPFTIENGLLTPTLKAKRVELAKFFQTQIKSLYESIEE
# Chain of UniProt Q64310 (Q64310 whole entry): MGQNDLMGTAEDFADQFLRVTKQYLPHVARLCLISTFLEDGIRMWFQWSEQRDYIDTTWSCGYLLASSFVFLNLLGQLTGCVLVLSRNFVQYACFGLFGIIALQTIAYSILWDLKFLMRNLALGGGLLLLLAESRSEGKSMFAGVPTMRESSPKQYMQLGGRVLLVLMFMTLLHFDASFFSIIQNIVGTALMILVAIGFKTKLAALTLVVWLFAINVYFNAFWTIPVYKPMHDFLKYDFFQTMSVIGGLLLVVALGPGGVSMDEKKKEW
# Chain of UniProt Q9CYZ2 (Q9CYZ2 whole entry): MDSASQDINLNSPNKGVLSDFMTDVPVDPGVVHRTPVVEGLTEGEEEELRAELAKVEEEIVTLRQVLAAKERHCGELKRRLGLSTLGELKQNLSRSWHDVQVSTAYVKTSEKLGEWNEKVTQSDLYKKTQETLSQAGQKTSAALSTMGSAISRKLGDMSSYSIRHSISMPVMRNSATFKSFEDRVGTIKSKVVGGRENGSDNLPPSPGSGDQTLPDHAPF
# Chain of UniProt Q8N9S3 (Q8N9S3 whole entry): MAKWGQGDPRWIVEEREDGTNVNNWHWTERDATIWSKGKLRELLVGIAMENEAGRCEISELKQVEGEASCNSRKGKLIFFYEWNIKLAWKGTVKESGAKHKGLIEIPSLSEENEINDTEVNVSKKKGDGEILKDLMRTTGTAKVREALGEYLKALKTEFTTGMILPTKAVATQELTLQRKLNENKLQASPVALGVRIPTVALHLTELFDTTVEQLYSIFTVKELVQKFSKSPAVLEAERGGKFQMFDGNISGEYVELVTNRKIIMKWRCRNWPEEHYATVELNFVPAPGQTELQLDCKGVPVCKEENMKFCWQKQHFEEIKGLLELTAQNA
# Chain of UniProt Q9Z1M4 (Q9Z1M4 whole entry): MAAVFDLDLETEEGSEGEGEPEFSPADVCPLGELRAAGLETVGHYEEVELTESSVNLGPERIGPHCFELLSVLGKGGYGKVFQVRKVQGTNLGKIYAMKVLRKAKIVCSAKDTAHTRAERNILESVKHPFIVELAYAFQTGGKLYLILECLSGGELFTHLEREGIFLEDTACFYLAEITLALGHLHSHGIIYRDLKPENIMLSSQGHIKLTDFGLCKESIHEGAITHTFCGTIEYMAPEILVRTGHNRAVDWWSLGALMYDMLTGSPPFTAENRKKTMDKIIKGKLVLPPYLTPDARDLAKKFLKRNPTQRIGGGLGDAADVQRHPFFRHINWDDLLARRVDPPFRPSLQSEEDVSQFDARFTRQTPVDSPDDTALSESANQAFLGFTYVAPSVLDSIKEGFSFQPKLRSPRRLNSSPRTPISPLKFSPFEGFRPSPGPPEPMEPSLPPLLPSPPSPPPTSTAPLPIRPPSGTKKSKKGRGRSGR
# Chain of UniProt Q8VDU5 (Q8VDU5 whole entry): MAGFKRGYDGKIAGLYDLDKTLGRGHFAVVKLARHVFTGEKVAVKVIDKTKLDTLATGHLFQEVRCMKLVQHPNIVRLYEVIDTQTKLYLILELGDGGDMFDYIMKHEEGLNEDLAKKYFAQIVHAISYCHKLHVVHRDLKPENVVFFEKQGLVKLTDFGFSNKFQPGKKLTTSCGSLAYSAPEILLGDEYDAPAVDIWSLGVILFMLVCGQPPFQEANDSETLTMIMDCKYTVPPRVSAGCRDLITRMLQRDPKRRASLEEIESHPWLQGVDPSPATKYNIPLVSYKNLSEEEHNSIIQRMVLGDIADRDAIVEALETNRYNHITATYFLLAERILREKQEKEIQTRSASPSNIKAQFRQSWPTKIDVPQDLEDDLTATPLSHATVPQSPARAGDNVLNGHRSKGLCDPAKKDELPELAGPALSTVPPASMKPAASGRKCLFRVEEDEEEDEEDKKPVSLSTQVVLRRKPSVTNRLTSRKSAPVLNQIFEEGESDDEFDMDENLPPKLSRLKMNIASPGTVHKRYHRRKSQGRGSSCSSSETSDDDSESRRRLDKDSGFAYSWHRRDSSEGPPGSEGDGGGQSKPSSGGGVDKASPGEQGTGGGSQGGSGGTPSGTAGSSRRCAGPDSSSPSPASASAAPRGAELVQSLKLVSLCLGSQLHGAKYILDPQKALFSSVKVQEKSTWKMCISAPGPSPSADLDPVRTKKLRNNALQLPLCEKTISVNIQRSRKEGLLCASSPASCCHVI
# Chain of UniProt Q8BTW9 (Q8BTW9 whole entry): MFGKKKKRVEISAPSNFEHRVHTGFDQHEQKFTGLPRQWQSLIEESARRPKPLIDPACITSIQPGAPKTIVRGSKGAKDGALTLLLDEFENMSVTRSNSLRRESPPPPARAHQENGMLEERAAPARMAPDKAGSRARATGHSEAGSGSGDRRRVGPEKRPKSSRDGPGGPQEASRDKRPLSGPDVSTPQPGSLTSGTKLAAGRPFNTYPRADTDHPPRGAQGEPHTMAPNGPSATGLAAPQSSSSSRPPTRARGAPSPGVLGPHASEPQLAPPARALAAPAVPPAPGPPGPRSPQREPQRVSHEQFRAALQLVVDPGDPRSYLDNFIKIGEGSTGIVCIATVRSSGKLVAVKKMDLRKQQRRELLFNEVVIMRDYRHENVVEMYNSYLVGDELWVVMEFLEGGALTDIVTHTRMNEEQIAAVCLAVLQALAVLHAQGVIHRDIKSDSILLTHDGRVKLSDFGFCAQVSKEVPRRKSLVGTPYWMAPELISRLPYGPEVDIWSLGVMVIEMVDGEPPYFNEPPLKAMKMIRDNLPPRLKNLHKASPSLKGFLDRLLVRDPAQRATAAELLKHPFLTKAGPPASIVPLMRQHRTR
# Chain of UniProt Q8BTH8 (Q8BTH8 whole entry): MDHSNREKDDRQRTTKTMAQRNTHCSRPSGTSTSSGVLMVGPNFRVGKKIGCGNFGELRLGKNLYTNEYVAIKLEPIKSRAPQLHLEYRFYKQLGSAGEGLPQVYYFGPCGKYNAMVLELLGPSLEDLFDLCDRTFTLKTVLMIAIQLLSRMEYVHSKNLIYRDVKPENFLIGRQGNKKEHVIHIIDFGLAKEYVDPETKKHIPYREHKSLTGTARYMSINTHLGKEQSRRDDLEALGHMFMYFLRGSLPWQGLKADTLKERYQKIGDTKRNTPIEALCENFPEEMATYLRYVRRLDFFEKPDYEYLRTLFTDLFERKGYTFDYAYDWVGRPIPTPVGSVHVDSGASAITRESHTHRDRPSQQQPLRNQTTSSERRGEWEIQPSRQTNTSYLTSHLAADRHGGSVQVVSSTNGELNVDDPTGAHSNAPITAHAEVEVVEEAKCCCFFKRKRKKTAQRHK
# Chain of UniProt Q99KH8 (Q99KH8 whole entry): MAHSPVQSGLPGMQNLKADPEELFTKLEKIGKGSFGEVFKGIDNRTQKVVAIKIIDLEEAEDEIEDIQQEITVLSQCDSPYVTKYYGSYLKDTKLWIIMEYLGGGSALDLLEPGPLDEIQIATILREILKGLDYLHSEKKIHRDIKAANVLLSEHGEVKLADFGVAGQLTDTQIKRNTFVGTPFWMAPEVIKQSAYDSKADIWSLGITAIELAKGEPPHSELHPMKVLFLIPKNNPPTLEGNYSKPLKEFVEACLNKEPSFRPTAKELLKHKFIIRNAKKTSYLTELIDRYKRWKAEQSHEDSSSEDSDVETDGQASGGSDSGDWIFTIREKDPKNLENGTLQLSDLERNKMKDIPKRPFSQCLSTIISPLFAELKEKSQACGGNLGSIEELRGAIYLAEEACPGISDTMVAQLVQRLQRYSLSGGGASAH
row,Target,log2 fold change
1,"UniProt Q8VCC2 (peptide sequence: LAELFTNQR, peptide start residue: 97)",-0.315
2,"UniProt Q8BTH8 (peptide sequence: GSLPWQGLK, peptide start residue: 245)",-0.593
3,"UniProt Q8N9S3 (peptide sequence: SPAVLEAER, peptide start residue: 231)",0.295
4,"UniProt P28652 (peptide sequence: NLINQMLTINPAKR, peptide start residue: 247)",-2.11
5,"UniProt P55264 (peptide sequence: ELFDELVK, peptide start residue: 63)",-2.24
6,"UniProt Q64310 (peptide sequence: SMFAGVPTMR, peptide start residue: 140)",0.247
7,"UniProt Q8JZR0 (peptide sequence: GYLKDPEK, peptide start residue: 503)",0.616
8,"UniProt Q6ZQ89 (peptide sequence: FIHQECLVQWLK, peptide start residue: 34)",0.572
9,"UniProt Q8VDU5 (peptide sequence: IAGLYDLDKTLGR, peptide start residue: 12)",-1.42
10,"UniProt P97742 (peptide sequence: IWMAMVK, peptide start residue: 149)",0.562
11,"UniProt Q9CYZ2 (peptide sequence: LGEWNEK, peptide start residue: 113)",0.397
12,"UniProt Q9Z1M4 (peptide sequence: IGPHCFELLSVLGK, peptide start residue: 62)",-0.47
13,"UniProt P62717 (peptide sequence: AHSIQIMK, peptide start residue: 121)",0.267
14,"UniProt Q6P9R2 (peptide sequence: EVLEGLEYLHK, peptide start residue: 129)",-0.823
15,"UniProt Q99KH8 (peptide sequence: GEPPHSELHPMK, peptide start residue: 215)",-1.74
16,"UniProt Q9EQ20 (peptide sequence: YQQLIKENLKEIAR, peptide start residue: 108)",-0.315
17,"UniProt Q9DB41 (peptide sequence: GAAVNLTLVTPEK, peptide start residue: 68)",0.677
18,"UniProt P55096 (peptide sequence: EKQTIHSVFRK, peptide start residue: 288)",0.493
19,"UniProt P83510 (peptide sequence: NIATYYGAFIK, peptide start residue: 81)",-0.608
20,"UniProt Q8C078 (peptide sequence: DIKPSNLLVGEDGHIK, peptide start residue: 312)",-3.1
21,"UniProt Q99MK8 (peptide sequence: DLKPANILLDEHGHVR, peptide start residue: 317)",-0.735
22,"UniProt P30681 (peptide sequence: MSSYAFFVQTCREEHK, peptide start residue: 13)",-0.185
23,"UniProt P54823 (peptide sequence: LDLKKDNIQAMVIVPTR, peptide start residue: 158)",1.16
24,"UniProt P22315 (peptide sequence: LFLDRDLMTLPIQNK, peptide start residue: 91)",-1.03
25,"UniProt Q9JM62 (peptide sequence: NVATEALGALEAR, peptide start residue: 16)",0.439
26,"UniProt Q8BTW9 (peptide sequence: SYLDNFIK, peptide start residue: 321)",-1.86
